# The full ranking holds about 8,300 sequences; the median of “log2 fold change of degron read counts, EGFP-low vs EGFP+ sorted cells (limma voom), compound-induced degradation” is about -1.1, and the highest 2% start at about 3.2. Many of the other results were omitted from the sample, so the highest values are more common in it than they were.
# T1: CRBN, Q96SW2
# T1 chain: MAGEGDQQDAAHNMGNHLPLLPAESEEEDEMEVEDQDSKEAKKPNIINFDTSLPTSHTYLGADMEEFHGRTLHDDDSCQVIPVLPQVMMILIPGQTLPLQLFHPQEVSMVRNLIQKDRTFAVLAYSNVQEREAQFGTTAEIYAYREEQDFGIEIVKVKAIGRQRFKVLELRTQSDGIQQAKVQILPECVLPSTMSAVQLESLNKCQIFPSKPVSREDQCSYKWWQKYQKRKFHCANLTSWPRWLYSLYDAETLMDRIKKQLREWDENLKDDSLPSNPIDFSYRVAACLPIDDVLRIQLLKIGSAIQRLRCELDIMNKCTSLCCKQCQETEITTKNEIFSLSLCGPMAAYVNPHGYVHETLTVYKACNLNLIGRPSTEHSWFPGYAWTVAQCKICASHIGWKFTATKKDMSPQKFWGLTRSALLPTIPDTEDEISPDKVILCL
# Target: T1, CRBN, Q96SW2
# Experiment: log2 fold change of degron read counts, EGFP-low vs EGFP+ sorted cells (limma voom), compound-induced degradation; higher = more compound-induced degradation of the degron-EGFP fusion; degrons are variants of IKZF1/3 zinc finger 2; compound dose not given here
# Conditions: Jurkat, 18 h
# [1] = compound: compound 19 (5-tert-butyl-thalidomide)
# [2] = compound: compound 22 (5-morpholino-thalidomide)
# [3] = compound: compound 33 (diphenyl IMiD analogue)
# 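Also: pooled lentiviral library of zinc finger degron-EGFP fusions in mCherry-positive Jurkat cells, FACS-sorted after compound exposure, with degron abundance counted by next-generation sequencing.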
Sequence,log2 fold change of degron read counts [1],log2 fold change of degron read counts [2],log2 fold change of degron read counts [3],log2 fold change of degron read counts (compound: thalidomide)
"FHCDQCGACFTQKGNLLRHIKL [46F_47H_49D_50Q_52G_53A_54C_55F_67L_, Q9UKT9]",-1.69,-1.96,-2.17,-2.89
"FICPICGAIFTQKGNLLRHIKL [46F_47I_49P_50I_52G_53A_54I_55F_67L_, Q9UKT9]",-1.09,0.608,1.82,1.64
"FICPICGRHFTQKGNLLRHIKL [46F_47I_49P_50I_52G_53R_54H_55F_67L_, Q9UKT9]",-1.55,-0.572,-0.548,0.569
"FYCDVCGATFTQKGNLLRHIKL [46F_47Y_49D_50V_52G_53A_54T_55F_67L_, Q9UKT9]",2.06,2.82,0.691,-1.49
"FTCEVCGARFTQKGNLLRHIKL [46F_47T_49E_50V_52G_53A_54R_55F_67L_, Q9UKT9]",1.77,3.04,1.75,3.26
"FTCEVCGALFTQKGNLLRHIKL [46F_47T_49E_50V_52G_53A_54L_55F_67L_, Q9UKT9]",-0.893,-0.862,0.362,0.612
"FHCEVCGARFTQKGNLLRHIKL [46F_47H_49E_50V_52G_53A_54R_55F_67L_, Q9UKT9]",2.39,2.38,0.473,0.568
"FSCEVCGARFTQKGNLLRHIKL [46F_47S_49E_50V_52G_53A_54R_55F_67L_, Q9UKT9]",3.53,2.6,0.369,2.08
"FRCEVCGARFTQKGNLLRHIKL [46F_47R_49E_50V_52G_53A_54R_55F_67L_, Q9UKT9]",-1.49,-2.37,-0.456,0.516
"FTCNICGAGFTQKGNLLRHIKL [46F_47T_49N_50I_52G_53A_54G_55F_67L_, Q9UKT9]",0.378,0.88,1.61,1.21
"FSCEICGAEFTQKGNLLRHIKL [46F_47S_49E_50I_52G_53A_54E_55F_67L_, Q9UKT9]",1.69,0.708,0.218,0.0707
"FWCPICGAAFTQKGNLLRHIKL [46F_47W_49P_50I_52G_53A_54A_55F_67L_, Q9UKT9]",3.12,3.3,2.33,1.2
"FVCPICGAAFTQKGNLLRHIKL [46F_47V_49P_50I_52G_53A_54A_55F_67L_, Q9UKT9]",1.31,2.85,2.04,3.03
"FKCPICGAAFTQKGNLLRHIKL [46F_47K_49P_50I_52G_53A_54A_55F_67L_, Q9UKT9]",2.04,-0.319,-1.26,1.01
"FGCPICGAAFTQKGNLLRHIKL [46F_47G_49P_50I_52G_53A_54A_55F_67L_, Q9UKT9]",3.57,2.61,2.88,1.63
"FRCPICGAAFTQKGNLLRHIKL [46F_47R_49P_50I_52G_53A_54A_55F_67L_, Q9UKT9]",2.26,2.26,2.48,2.19
"FICPICGAAFTQKGNLLRHIKL [46F_47I_49P_50I_52G_53A_54A_55F_67L_, Q9UKT9]",0.268,3.15,2.21,2.78
"FFCPICGAAFTQKGNLLRHIKL [46F_47F_49P_50I_52G_53A_54A_55F_67L_, Q9UKT9]",3.15,3,2.18,1.33
"FQCPICGAAFTQKGNLLRHIKL [46F_47Q_49P_50I_52G_53A_54A_55F_67L_, Q9UKT9]",2.65,3.13,2.56,3.53
"FYCPICGAAFTQKGNLLRHIKL [46F_47Y_49P_50I_52G_53A_54A_55F_67L_, Q9UKT9]",2.86,3.24,2.38,0.578
"FNCPICGAAFTQKGNLLRHIKL [46F_47N_49P_50I_52G_53A_54A_55F_67L_, Q9UKT9]",2.96,1.85,0.954,1.13
"FHCPICGAAFTQKGNLLRHIKL [46F_47H_49P_50I_52G_53A_54A_55F_67L_, Q9UKT9]",3.05,2.78,2.28,1.19
"FSCPICGAAFTQKGNLLRHIKL [46F_47S_49P_50I_52G_53A_54A_55F_67L_, Q9UKT9]",3.12,2.69,2.7,2.11

# — the supplement of paper PMC12645437, “Orthogonal IMiD-Degron Pairs Induce Selective Protein Degradation in Cells” (ACS Chemical Biology, 2025)
